Measurements published in PubChem BioAssay AID624465 (National Center for Advancing Translational Sciences (NCATS), 2012).
The whole screen tested about 360,000 compounds, of which about 300 (0.083%) were called active. Cut-off read from the data, not from the text of the source: active = activation above about 40%; inconclusive = between about 15% and that limit; inactive = weaker than that. What follows is part of a selection rich in actives, with near analogues and random picks from the rest.

The compounds below were run against D(2) dopamine receptor (Homo sapiens) (UniProt P14416) (assay: Beta-Arrestin HTS for Positive Allosteric Modulators of the Human D2 Dopamine Receptor: Agonists). Settings: DiscoveRx PathHunter D2 beta-arrestin, luminescence, 90 min; active compounds read high; 100% = 57 uM dopamine signal.
Sequence of D(2) dopamine receptor (Homo sapiens) (P14416 whole entry, looked up): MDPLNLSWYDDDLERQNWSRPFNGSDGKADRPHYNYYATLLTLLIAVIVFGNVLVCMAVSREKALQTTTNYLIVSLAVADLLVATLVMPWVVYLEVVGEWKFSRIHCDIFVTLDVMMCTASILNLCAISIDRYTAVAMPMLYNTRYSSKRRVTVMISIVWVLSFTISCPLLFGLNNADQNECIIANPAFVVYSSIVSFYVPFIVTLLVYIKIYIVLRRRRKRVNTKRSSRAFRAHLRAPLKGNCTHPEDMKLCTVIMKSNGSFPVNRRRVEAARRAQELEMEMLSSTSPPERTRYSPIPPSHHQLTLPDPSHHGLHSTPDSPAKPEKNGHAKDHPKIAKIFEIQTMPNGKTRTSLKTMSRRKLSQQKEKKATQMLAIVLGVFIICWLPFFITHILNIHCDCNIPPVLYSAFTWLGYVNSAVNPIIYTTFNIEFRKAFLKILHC
Source text: There is great interest in identifying small molecule ligands for G-protein coupled receptors (GPCRs) as nearly 50% of all FDA-approved drugs target these important receptor proteins. […] Amongst the dopamine receptors (DARs), the D2 is arguably one of the most validated drug targets in neurology and psychiatry. For instance, all receptor-based antiparkinsonian drugs primarily work via stimulating the D2 DAR, whereas all FDA-approved antipsychotic agents are antagonists of this receptor. The D2 DAR is also therapeutically targeted in other disorders such as restless legs syndrome, tardive dyskinesia, Tourette's syndrome, and hyperprolactinemia.
To this end, a miniaturized qHTS screen was developed to be screened against the Molecular Libraries Small Molecule Repository (MLSMR). This assay seeks to identify agonists against the D2 DAR.
NIH Molecular Libraries Probe Production Network [MLPCN]
NIH Chemical Genomics Center [NCGC]
PI Name: David Sibley, National Institutes of Neurological Disorders and Stroke
DiscoveRx D2 cells were thawed from frozen stock and seeded at 2,100 cells/ 3 uL/well media (DiscoveRx Plating Reagent 2) with MultiDrop Combi dispenser (Thermo Scientific, Logan, UT) onto white tissue culture treated 1536-well Aurora plates (Brooks Automation, Chelmsford, MA) and allowed to attach overnight at 37 deg C, 5% CO2. Next, 23 nL/well of compound solutions in DMSO were added with a pintool transfer (Kalypsis, San Diego, CA). As the positive control, 1 uL/well dopamine (EC100, 57 uM final concentration) diluted in buffer (HBSS + 10 mM HEPES + SMB + 0.1% Tween-20) was dispensed to 1 column of each plate. The rest of the plate was dispensed with buffer only, 1 uL/well as well. The cells were stimulated by compounds or dopamine control for 90 minutes at 37 deg C, 5% CO2, after which 1.5 ul/well of DiscoveRx detection reagent was added with BioRAPTR FRD dispenser. The detection reagent was prepared by mixing of Galacton Star Substrate, Emerald II solution and PathHunter buffer (supplied by the assay kit) together at 1:5:19 proportion accordingly just prior to dispensing. The plates were incubated at ambient temperature for 1 hour and then the luminescent signal was read on ViewLux plate reader (PerkinElmer, Waltham, MA).
For `Nc1ncnc2c1ncn2[C@@H]1O[C@H](C(=O)N2CCCN(Cc3ccccc3F)CC2)[C@@H](O)[C@H]1O`, the activation was -3.13% (inactive). In the case of `CCOc1ccc(CN2CCC(n3nccc3NC(=O)C3CC3)CC2)cc1CO`, the activation is reported as 4.34% (inactive). For `CCOC1=C2CN(S(=O)(=O)c3ccc(C)cc3)[C@H](c3cccs3)C[C@H]2[C@H]2C(=O)N(c3ccccc3)C(=O)[C@H]2C1`, the activation was -3.55% (inactive). With `C/C(=N/Nc1nc(-c2ccccc2)c(CC(=O)O)s1)c1ccccc1` the activation was -4.03% (inactive). In the case of `O=C(NC1CCCCC1)C1CC(=O)N(CCc2ccccc2)C1` (configuration not stated), the activation is reported as -0.239% (inactive). `CCC(=NC1CC(C)(C)NC(C)(C)C1)C1=C(O)CC(C)(C)CC1=O` was tested, and the activation was 0.839% (inactive). `CCC(=O)OCc1c(C(F)(F)F)nn(C)c1Oc1cccc(C(F)(F)F)c1` was tested, and the activation was -2.87% (inactive). In the case of `Cc1ccc(C(=O)NC2CCCC(C)C2C)cc1S(=O)(=O)N1CCCCC1` (configuration not stated), the activation is reported as -2.55% (inactive). With `COC(=O)C1CC2=C(CC(C)(C)CC2=O)N(c2ccccc2)C1=O` (configuration not stated) the activation was -1.92% (inactive). In the case of `CCn1cc(CNC(=O)c2cc([N+](=O)[O-])c(C)c([N+](=O)[O-])c2)cn1`, the activation is reported as 1.34% (inactive). For `Cc1ccc2cccc(S(=O)(=O)N3CCN(c4ccccc4F)CC3)c2n1`, the activation was 1.48% (inactive). With `COc1cccc(OCc2cc(C(=O)N3CCN(C(=O)c4ccco4)CC3)no2)c1` the activation was 2.91% (inactive). In the case of `CC1CC(C)CN(C(=O)COC(=O)c2ccc3ncsc3c2)C1` (configuration not stated), the activation is reported as 0.233% (inactive). In the case of `COc1ccc(-c2ccc3[nH]c4c(c3c2)CCN2C[C@H]3[C@H](C)ON(C)[C@H]3C[C@@H]42)cc1`, the activation is reported as -8.14% (inactive). With `C[C@H](OC(=O)n1ccnc1)[C@@H]1O[C@@]2(C)CCC[C@@H]1O2` the activation was -0.3% (inactive). For `O=C(CC1SC(=Nc2ccccc2)N(Cc2ccccn2)C1=O)Nc1cccc(Cl)c1` (configuration not stated), the activation was 0.599% (inactive). For `CN(CCc1ccccn1)C1CCCN(S(=O)(=O)c2ccccc2Cl)C1` (configuration not stated), the activation was 4.32% (inactive). `O=C(CN1CCOCC1)Nc1c2c(nc3c1CCC3)CCC2` was tested, and the activation was -3.04% (inactive). In the case of `CC1=CC=CN2C1=NC(=O)CC2(C)C(=O)N(CC(=O)NC1CCCC1)c1ccccc1C` (configuration not stated), the activation is reported as 4.24% (inactive). For `CC(NCc1ccccc1OC1CCCC1)c1ccccc1` (configuration not stated), the activation was -2.1% (inactive). In the case of `O=C1CSC(=O)N1CCOCCN1C(=O)CSC1=O`, the activation is reported as -0.569% (inactive). In the case of `CON(C)S(=O)(=O)c1ccc2c(c1)NC(=O)C1CCCN21` (configuration not stated), the activation is reported as -0.103% (inactive). `COc1cccc(C(O)c2ncc(-c3ccc4ccccc4c3)[nH]2)c1` (configuration not stated) was tested, and the activation was -2.42% (inactive). With `COC(C[C@H](O)CC(=O)COCc1ccccc1)OC` the activation was 0.157% (inactive). For `COc1ccc(NC(=O)C2=NNC(=O)CC2)cc1S(=O)(=O)N1CCCCC1`, the activation was 3.11% (inactive). For `O=C(NCC1CCCO1)C1CCN(C2CCN(C(=O)C3CCCCC3)CC2)CC1` (configuration not stated), the activation was 0.237% (inactive). In the case of `CSc1nnc2c(n1)OC(c1cn(C)c3ccccc13)N(C(C)=O)c1ccccc1-2` (configuration not stated), the activation is reported as -3.75% (inactive). For `O=C(NNS(=O)(=O)c1ccc(F)cc1)C1CCCCC1`, the activation was -2.79% (inactive). With `Cn1nc(C(F)(F)F)c(C(=O)Nc2cccc(C(F)(F)F)c2)c1SCc1ccc(Cl)cc1` the activation was 2.52% (inactive). With `CCC(=O)N1c2ccc(S(=O)(=O)NCc3ccco3)cc2CC1C` (configuration not stated) the activation was 4.56% (inactive). In the case of `CC(=O)NC1(c2ccc(F)cc2)CCN(C(=O)c2c(F)cccc2F)CC1`, the activation is reported as -4.03% (inactive). For `C/C(=N\NC(=O)c1ccc(CSc2nc(C)cc(C)n2)cc1)C1CCCCC1`, the activation was 2.32% (inactive). In the case of `CC(C)c1cccc(-c2csc(C(O)c3ccccc3)n2)c1` (configuration not stated), the activation is reported as 5.04% (inactive). `Oc1cc2c(cc1O)CN(C(=S)NCCc1ccc(Cl)cc1)CCC2` was tested, and the activation was -1.87% (inactive). For `N#CC1(Nc2ccc3c4c(cccc24)CC3)CCCCC1`, the activation was -1.77% (inactive). With `CC(C)Oc1ccc(CN2CCC2(C)C(=O)NCc2ccc(C(F)(F)F)cc2)cc1` (configuration not stated) the activation was -5.75% (inactive). With `O=C(CN(C(=O)CNC(=O)c1cccs1)c1cccc(F)c1)NC1CCCCC1` the activation was -1.63% (inactive). For `O=C1C=CN2CCCC2CC1` (configuration not stated), the activation was -2.65% (inactive). In the case of `COc1ccc(C(=O)NCC2CCCO2)cc1S(=O)(=O)NCc1ccc(Cl)cc1` (configuration not stated), the activation is reported as 0.708% (inactive). In the case of `CCOC(=O)C(CCOc1cccc(CC)c1)C(=O)OCC`, the activation is reported as -1.01% (inactive). With `O=c1ccc2cc(S(=O)(=O)N3CCN(c4ccccc4)CC3)ccc2o1` the activation was -0.365% (inactive). For `Cc1ccc(CN2CCN(/N=C/c3ccco3)CC2)c(C)c1`, the activation was -3.14% (inactive). `O=C(CN1CCN(S(=O)(=O)c2ccc3ccccc3c2)CC1)NC(=O)NC1CCCCC1` was tested, and the activation was -2.7% (inactive). With `CCN1CCN(C(=O)/C=C\C(=O)O)CC1` the activation was -0.987% (inactive). With `CCN1C(=O)C(=O)N(CC(=O)Nc2cc(C)ccc2C)C1=O` the activation was -2.03% (inactive). In the case of `CC(OC(=O)CNS(=O)(=O)/C=C/c1ccccc1)C(=O)Nc1ccc(S(=O)(=O)N2CCCC2)cc1` (configuration not stated), the activation is reported as 0.137% (inactive). In the case of `COc1cccc(C(NC(C)=O)c2nc(-c3ccccc3OC)cs2)c1` (configuration not stated), the activation is reported as -6.01% (inactive). For `O=C(Nc1ccc(Cl)c(Cl)c1)N1CC=C(c2ccccc2)CC1`, the activation was -2.15% (inactive). With `Cc1ccc(CN2CCN(c3ncccn3)CC2)c(C)c1` the activation was 101% (active). In the case of `CN(C)C(=O)CCC(=O)N1CCCCC1C(=O)Nc1ccc(Oc2ccccc2F)cc1` (configuration not stated), the activation is reported as -8.59% (inactive). For `CCOC(=O)C(NS(=O)(=O)c1ccc(C)cc1)(C(F)(F)F)P(=O)(OCC(C)C)OCC(C)C` (configuration not stated), the activation was -3.61% (inactive). In the case of `CC(C)c1cccc(C(C)C)c1Nc1cn[nH]c1`, the activation is reported as 8.06% (inactive). With `CN(C)c1ccc(CNC2C3CC4CC(C3)CC2C4)cc1` (configuration not stated) the activation was -0.168% (inactive). In the case of `OCCN1CCN(CCO)C1=S`, the activation is reported as -3.52% (inactive). With `C=CS(=O)c1sc(Cl)c(N2CCOCC2)c1[N+](=O)[O-]` (configuration not stated) the activation was -11% (inactive). In the case of `Cc1cc(C)cc(C(=O)N(CCc2ccccc2)C2=CC3CCC(C2)N3C)c1` (configuration not stated), the activation is reported as 0.198% (inactive). `Brc1cnc2ccccc2c1N1CCCCC1` was tested, and the activation was -0.246% (inactive).
